This is an account of results in PubChem BioAssay AID624296 (National Center for Advancing Translational Sciences (NCATS), 2012).

About 9,900 (2.8%) of roughly 350,000 compounds were called active. Roughly 15% stayed inconclusive and do not appear here. This is one part of a sample in which actives are shown more often than they occur. A number with no mark means an inactive call. The call rests on the fitted dose curve; in most records, active means well fitted activation curve with a large enough effect; inconclusive means small, poorly fitted or top-dose-only effect; inactive means no such curve, though single readings can be large or run the other way.
Potency means the concentration at half of the fitted maximal effect.

This assay can be described thus: A quantitative high throughput screen for small molecules that induce DNA re-replication in MCF 10a normal breast cells. Further: nearly all actives have a fitted effect of over 50% in size. On activity, positive = re-replication: % of control where 0% means no effect. The conditions noted are these: MCF 10A DNA re-replication, Hoechst nuclear intensity, 48 h; series mostly up to 46.1 µM; activity, positive = re-replication: at the top concentration. From the text:
H Molecular Libraries Probe Production Network [MLPCN]
NIH Chemical Genomics Center [NCGC]
Assay Provider: Melvin DePamphilis, NICHD, NIH
Eukaryotic cells normally restrict genome duplication to once per cell division. When this process is aberrant, DNA re-replication occurs when cells reinitiate DNA replication before the first round of replication is complete. DNA re-replication induces the DNA damage response, arrests cell proliferation, and triggers apoptosis. The cell cycle components cyclin A, Cdt-1, Cdc6 and geminin are critical regulators of this process and their misregulation results in DNA re-replication in normal and cancer cells. To identify compounds that induce re-replication in normal cells, an image-based assay was used to measure DNA content of nuclei, as detected by the fluorescent DNA binding dye, Hoechst. Cell nuclei were imaged by a fluorescence scanning plate imager and compounds that induce DNA re-replication were identified by the increase of nuclei with elevated fluorescence intensity
For screening, 250 cells in 5 uL/well were dispensed into black clear 1536-well plates (Aurora) using a solenoid-based dispenser. Following transfer of 23 nL compound or DMSO vehicle by a pin tool, the plates were incubated 48 hr at 37 C and 5% CO2. After addition of 1 uL/well Hoescht stain, the plates were incubated 40 min at 37 C, 5% CO2 and total intensity of fluorescent objects (nuclei) were enumerated by an Acumen Explorer Ex3 (TTP LabTech) fluorescence scanning plate imager (405 nm excitation, 500-530 nm emission).
Keywords: NIH Roadmap, MLPCN, MLI, MLSMR, qHTS, NCGC, DNA replication, cancer
Take `N#CC1=C(N)Oc2c(c(=O)oc3ccccc23)C1c1ccccc1OC(=O)c1cccs1` (stereo not given): the Potency was 20.6 µM (active).

On to `COc1cc(OC)cc(C2(C#N)CCN(C)CC2)c1`, for which the “activity, positive = re-replication” value was -5.67%.

For the molecule `COc1ccc2cc1Oc1ccc(cc1)C[C@H]1c3cc(c(OC)cc3CCN1C)Oc1c(O)c(OC)cc3c1[C@H](C2)N(C)CC3`, the Potency was 20.6 µM (active).

As for `CC(CC(C#N)(c1ccccc1)c1ccccc1)N1CCCCC1` (stereo not given), the “activity, positive = re-replication” value was 1.98%.

Regarding `COc1ccc(C2CC(c3cccs3)=NN2c2nc(C)c(C(C)=O)s2)cc1OC` (stereo not given), the Potency was 3.26 µM (active).

With `O=c1c2ccccc2nc(-c2ccco2)n1-c1ccc(Br)cn1`, the “activity, positive = re-replication” value was 28.7%.

Take `CN=C(NC#N)NCCSCc1nc[nH]c1C`: the Potency result is “inactive”.

Consider `CN1CCCC(=C(c2cccs2)c2cccs2)C1`, for which the “activity, positive = re-replication” value is 13.4%.

As to `CC[C@]1(C(=O)OC)[C@H]2C(=O)N(Cc3ccccc3)C(=O)[C@H]2[C@H]2CN=C(SCc3ccc(C#N)cc3)N21`, the “activity, positive = re-replication” value was 5.65%.

Regarding `Cc1nc2ccccc2c(=O)n1-c1ccc(Cl)cc1Cl`, the “activity, positive = re-replication” value was 7.11%.

On to `O=C(N/N=C/c1ccc([N+](=O)[O-])o1)c1cc([N+](=O)[O-])cc([N+](=O)[O-])c1O`, for which the “activity, positive = re-replication” value was -1.45%.

In the case of `C=CCN1CCC23c4c5ccc(O)c4O[C@H]2C(=O)CC[C@@]3(O)C1C5` (stereo not given in full), the “activity, positive = re-replication” value is 4.94%.

As to `CCN1C(=O)NC(=O)C2(CCCC2)C1=O`, the “activity, positive = re-replication” value is 1.74%.

For `CNCC[C@H](Oc1ccc(C(F)(F)F)cc1)c1ccccc1`, the “activity, positive = re-replication” value was -31.5%.

In the case of `C[C@]12CCC3C(CC[C@H]4[C@H](O)[C@H](O)CC[C@]34C)C1CC[C@@H]2O` (stereo not given in full), the “activity, positive = re-replication” value was 4.54%.

As to `CCc1ccc(OCC(=O)N2CCN(CC(=O)Nc3ccccc3Cl)CC2)cc1`, the “activity, positive = re-replication” value was 9.38%.

Regarding `O=c1[nH]c(CN2CC=C(c3ccccc3)CC2)nc2scc(-c3cccs3)c12`, the Potency was 25.9 µM (active).

Take `Cn1cc(C(=O)OCC(=O)N2CCCC2)c2ccccc21`: the “activity, positive = re-replication” value was -5.31%.

Turning to `O=C1NC(=O)C(CCOc2ccccc2)(CCc2ccccc2)C(=O)N1`, the “activity, positive = re-replication” value was 16.8%.

For the molecule `C[C@@H]1C[C@@H]2O[C@H]2/C=C\C=C\C(=O)Cc2c(Cl)c(O)cc(O)c2C(=O)O1`, the Potency is 9.2 µM (active).

For `O=c1c2ccccc2nc(/C=C/c2ccco2)n1-c1ccccc1O`, the Potency was 23.1 µM (active).

`CCNc1nc2[nH]c(=O)c3c(c2s1)OC(N)=C(C#N)C3c1cccs1` (stereo not given): the “activity, positive = re-replication” value is -7.38%.

Consider `Cc1cc(-c2ccc(N)c(C)c2)ccc1N`, for which the “activity, positive = re-replication” value is 1.97%.

Regarding `CCC(=O)OC(Cc1ccccc1)(c1ccccc1)C(C)CN(C)C` (stereo not given), the “activity, positive = re-replication” value was 1.9%.

On to `CC1CCCN1CCC(C(N)=O)(c1ccccc1)c1ccccc1` (stereo not given), for which the “activity, positive = re-replication” value was -16.2%.

With `c1ccc2sc(SNC3CCCCC3)nc2c1`, the “activity, positive = re-replication” value is 0.201%.

On to `CCOC(=O)CC(SP1(=S)OCC2(CCCCO2)C(C2CCCCO2)O1)C(=O)OCC` (stereo not given), for which the “activity, positive = re-replication” value is 5.67%.

Take `Oc1ccc2c3c1OC1[C@H](O)CC[C@@]4(O)[C@@H](C2)N(CC2CC2)CC[C@]314` (stereo not given in full): the Potency entry was “inactive”.

Turning to `C/C(CCc1c[nH]c2ccccc12)=N\O`, the “activity, positive = re-replication” value was -0.423%.

For `COc1cc(-n2c(=S)[nH]c3ccc(C)cc3c2=O)c(Cl)cc1Cl`, the Potency was 13 µM (active).

Consider `CC1C(=O)OC2CCN3CC=C(COC(=O)C(C)(O)C1(C)O)C23` (stereo not given), for which the “activity, positive = re-replication” value is -2.57%.

For the molecule `N#Cc1ccc(Cn2cc(C(=O)c3ccco3)c3ccccc32)cc1`, the “activity, positive = re-replication” value was 9.12%.

Turning to `c1cc2c(cc1C1OCC3C(c4ccc5c(c4)OCO5)OCC13)OCO2` (stereo not given), the “activity, positive = re-replication” value is -0.791%.

Consider `CCNC[C@H](O)c1cccc(O)c1`, for which the “activity, positive = re-replication” value was 2.78% [at 20.6 µM].

Take `CCC(=O)c1ccc(OCC(=O)N2CCN(CC(=O)Nc3ccc(C)cc3)CC2)cc1`: the “activity, positive = re-replication” value is -12.2%.

For the molecule `CC(=O)OC1C([N+]2(C)CCCCC2)C[C@H]2C3CC[C@H]4C[C@H](OC(C)=O)C([N+]5(C)CCCCC5)CC4(C)C3CCC12C` (stereo not given in full), the “activity, positive = re-replication” value is -4.37%.

As for `C/C(=N/O)c1ccc2ccc3ccccc3c2c1`, the Potency is 25.9 µM (active).

For the molecule `Brc1cc(Br)c(Oc2cc(Br)c(Br)cc2Br)cc1Br`, the Potency is 14.6 µM (active).

With `COc1cc(Cn2c(N)c(C(=O)NCc3ccco3)c3nc4ccccc4nc32)cc(OC)c1OC`, the Potency was 2.31 µM (active).

With `COc1c(O)ccc2c1-c1c3c(cc4c1C(C2)N(C)CC4)OCO3` (stereo not given), the “activity, positive = re-replication” value is 2.18%.

`CCC1(CC(C)c2ccccc2)C(=O)NC(=O)NC1=O` (stereo not given): the “activity, positive = re-replication” value was -24%.

Regarding `COc1ccc2c(c1)NP(=S)(c1ccccc1)N2` (stereo not given), the “activity, positive = re-replication” value is 0.0619%.

For `CCOC(=O)C1(c2ccccc2)CCN(CC(O)c2ccc(NC(C)=O)cc2)CC1` (stereo not given), the “activity, positive = re-replication” value is -0.895%.

`COC(=O)[C@@H]1C(OC(=O)c2ccccc2)CC2CCC1N2C` (stereo not given in full): the “activity, positive = re-replication” value is -11.5%.

In the case of `CCOC(=O)c1c(N)n(CCN2CCOCC2)c2nc3ccccc3nc12`, the “activity, positive = re-replication” value is 5.89%.

As to `NC(=O)Cn1cc(C(=O)c2ccccc2F)c2ccccc21`, the Potency was 0.58 µM (active).

`CCOc1ccc(CN(CCCl)CCCl)cc1C(=O)OC`: the “activity, positive = re-replication” value is 27.9%.

As to `C[C@]12CC[C@H](O)CC1=C([N+](=O)[O-])CC1C2CC[C@@]2(C)C1CC[C@@H]2O` (stereo not given in full), the “activity, positive = re-replication” value was -1.74%.

Take `C[C@]12CCC3C(CC[C@H]4[C@H](O)[C@H](O)CC[C@]34C)C1CCC2=O` (stereo not given in full): the “activity, positive = re-replication” value is -8.95%.

Consider `O=C1NC(=O)C(Cc2ccccc2)C(=O)N1`, for which the “activity, positive = re-replication” value was 7.99%.

With `CN(C)CC1Oc2ccccc2OC1(O)c1ccccc1` (stereo not given), the Potency was 2.59 µM (active).

Take `COc1ccc2c3c1O[C@H]1C[C@@H](O)C=C[C@@]31CCN(C)C2`: the Potency entry is “inactive”.

Turning to `CC1([N+](=O)[O-])COP(=O)(Nc2ccc(F)cc2)OC1` (stereo not given), the “activity, positive = re-replication” value was 0.716%.

In the case of `Cc1cccc([C@H](C)c2cnc[nH]2)c1C`, the “activity, positive = re-replication” value was -1.12%.

Turning to `Cc1ncc(CC(=O)n2cc(C(=O)c3cc(Cl)ccc3O)cn2)s1`, the Potency is 10 µM (active).

For `Cc1cc(C)c2c(c1)NP(=S)(c1ccccc1)N2` (stereo not given), the “activity, positive = re-replication” value was 0.425%.

As for `CNC(C)[C@@H](O)c1ccccc1` (stereo not given in full), the “activity, positive = re-replication” value was 4.33%.

`C[C@]12CCCCC1=CC(=O)C1C2CC[C@@]2(C)C1C[C@@H](F)[C@@H]2O` (stereo not given in full): the “activity, positive = re-replication” value was 4.37%.

For `c1ccc(C(CN2CCCCC2)c2ccccc2)cc1`, the “activity, positive = re-replication” value was 0.205%.

With `C=C(C)C1(CCCC)C(=O)NC(=S)NC1=O`, the “activity, positive = re-replication” value is -1.56%.

In the case of `Nc1ccc(Cc2ccc(N)c(Cl)c2)cc1Cl`, the “activity, positive = re-replication” value is 9.77%.

On to `CC[N+]1(CCOC(=O)C(O)(c2ccccc2)c2ccccc2)CCCCC1`, for which the “activity, positive = re-replication” value is -0.489%.

Regarding `CCC1(c2ccccc2)C(=O)NC(=O)N(C)C1=O` (stereo not given), the “activity, positive = re-replication” value is -1.92%.

As to `Cc1ncsc1CCCl`, the “activity, positive = re-replication” value was -2.7%.

As to `Cc1cc2ccccn2c1C(C[N+](=O)[O-])c1c(F)cccc1Cl` (stereo not given), the Potency was 3.26 µM (active).

`CC1CNCCN1c1ccc(Cl)cc1` (stereo not given): the “activity, positive = re-replication” value is 2.88%.

Consider `COC1=C[C@@H]2[C@@H]3Cc4ccc(OC)c(O)c4[C@]2(CCN3C)CC1=O`, for which the “activity, positive = re-replication” value is -6.99%.

For the molecule `O=[N+]([O-])c1cnc2ccc3ccccc3c2c1`, the “activity, positive = re-replication” value was 1.89%.

As to `CC(=O)C1(O)CCC2C3CCC4=C(Cl)C(=O)CCC4(C)C3CCC21C` (stereo not given), the “activity, positive = re-replication” value was -1.71%.

Take `CCOC(=O)c1c(N)n(Cc2ccccc2)c2nc3ccccc3nc12`: the “activity, positive = re-replication” value is -4.73%.
